Records with an inconclusive call do not appear. Active and inactive are the calls of the source.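 Rule for the calls, unless noted: active = compound that reduces growth-factor-driven endothelial tube area in a mixed cell culture, no cutoff stated; inactive = the rest.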
Tests used:
[1] = stimulators of insulin release from INS-1E, primary screen, cell-based, 5 mM glucose, NPC library (AID 1117329;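 active = compound raises insulin release from rat beta cells at 5 mM glucose, no numeric limit stated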); details: rat INS-1E insulin secretion, at 10 µM, stronger effect = higher value
[2] = growth inhibition of GSK3B-pretreated HCT116 cells – cell-based, CellTiter-Glo, 0.2 to 20 µM (AID 1117336;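 active = compounds lowering colon cancer cell viability after pretreatment blocking the GSK3B kinase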); details: HCT116 viability after GSK3B inhibitor, at 20 µM, stronger effect = higher value
[3] = inhibition of endothelial tube formation, primary screen, imaging, VEGF stimulated, CD31 staining, tube area, NPC library (AID 1117340); details: VEGF-stimulated ADSC/ECFC co-culture, at 10 µM, stronger effect = higher value
[4] = glucagon-like peptide 1 release enhancers, primary assay, NCI-H716 cell line, NPC library (AID 1117341;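 active = compound raises GLP1 secretion from the human gut endocrine cells, with no numeric limit stated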); details: NCI-H716 cells, at 10 µM, stronger effect = higher value
[5] = HCT116 colon cancer cell growth inhibition, primary screen, CellTiter-Glo luminescence, NPC library (AID 1117342;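 active = compounds that lower survival of HCT116 colon cancer cells in the luminescence readout, no numeric limit stated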); details: at 20 µM (top of the series)
[6] = CellTiter-Glo luminescent readout of SW480 viability loss, NPC library primary (AID 1117343;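 active = compounds that lower viability of the colon cancer cells in the luminescence readout, with no numeric limit stated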); details: CellTiter-Glo luminescence; at 20 µM (top of the series)
[7] = decreased DLD-1 cellular survival, CellTiter-Glo luminescent readout, NPC compound collection, primary HTS (AID 1117346;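 active = compounds that lower survival of DLD-1 colon cancer cells in the luminescence readout, no cutoff given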); details: DLD-1 viability, CellTiter-Glo luminescence; at 20 µM (top of the series)
[8] = molecular target: 6-phosphogluconate dehydrogenase, decarboxylating (Homo sapiens) (UniProt P52209); experiment: 6PGD enzyme inhibitors, primary screen, biochemical, human, recombinant enzyme, NADPH absorbance (AID 1159550;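 active = at least 20% inhibition of 6-phosphogluconate dehydrogenase activity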); details: recombinant 6PGD, NADPH absorbance 341 nm; at 10 µM; stronger effect = higher value
[9] = differential killing of epithelial or mesenchymal cells, primary screen, imaging, PC-3E GFP, TEM4-18 mCherry, co-culture (AID 1345086;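 active = compounds killing one labelled cell type while sparing the other, by normalised counts and ratio limits, not self-fluorescent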;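 for all read-outs here: cells exposed to compound for 72 h before imaging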;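 for red/green cell ratio (normalised): normalised mesenchymal count divided by normalised epithelial count so high means epithelial killing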); details: imaging cell counts, at 1 µM; for red/green cell ratio (normalised): actives lie on both sides, counts scaled to control wells, 1 = unselective
[10] = growth inhibition of DIPG glioma cells, dose response, cell-based, SU-DIPG-XVII, MIPE5.0, CellTiter-Glo, qHTS (AID 1347060; cut-off not given, nearly all actives have AC50 up to about 26 µM;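 for AC50: cells exposed to compound for 48 hours before viability readout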); details: SU-DIPG-XVII viability, CellTiter-Glo ATP luminescence
[11] = growth inhibition of DIPG glioma cells, dose response, cell-based, SU-DIPG-XIII, MIPE4.0, CellTiter-Glo, qHTS (AID 1347061; cut-off not given, nearly all actives have AC50 up to about 37 µM;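 note: cells exposed to compound for 48 hours before readout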); details: SU-DIPG-XIII viability, CellTiter-Glo ATP luminescence
[12] = growth inhibition of DIPG glioma cells, dose response, cell-based, JHH-DIPG-1, MIPE4.0, CellTiter-Glo, qHTS (AID 1347062; cut-off not given, nearly all actives have AC50 up to about 27 µM;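 for AC50: cells exposed to compound for two days before readout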); details: JHH-DIPG-1 viability, CellTiter-Glo ATP luminescence
[13] = growth inhibition of DIPG glioma cells, dose response, cell-based, SU-DIPG-IV, MIPE4.0, CellTiter-Glo, qHTS (AID 1347063; cut-off not given, nearly all actives have AC50 up to about 30 µM;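 note: compound exposure lasted 48 hours before the viability readout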); details: SU-DIPG-IV viability, CellTiter-Glo ATP luminescence
[14] = growth inhibition of DIPG glioma cells, dose response, cell-based, SU-DIPG-XIII, MIPE5.0, CellTiter-Glo, qHTS (AID 1347064; cut-off not given, nearly all actives have AC50 up to about 23 µM;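 for AC50: cells exposed to compound for 48 hours before the viability read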); details: SU-DIPG-XIII viability, CellTiter-Glo ATP luminescence
[15] = system: Aerobactin synthetase IucA (Klebsiella pneumoniae); experiment: IucA aerobactin synthetase inhibitors, biochemical, Tocris library, absorbance (AID 1345561; call rule not given here;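 note: 100% = enzyme without compound and 0% = no enzyme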); details: purified IucA enzyme assay, absorbance (OD) read-out; stronger effect = lower value;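 tested at 8 µM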
[16] = measured here: epithelial PC-3E GFP cell survival
[17] = measured here: mesenchymal TEM4-18 mCherry cell survival

6-phosphogluconate dehydrogenase, decarboxylating (Homo sapiens), sequence (P52209 whole entry, looked up): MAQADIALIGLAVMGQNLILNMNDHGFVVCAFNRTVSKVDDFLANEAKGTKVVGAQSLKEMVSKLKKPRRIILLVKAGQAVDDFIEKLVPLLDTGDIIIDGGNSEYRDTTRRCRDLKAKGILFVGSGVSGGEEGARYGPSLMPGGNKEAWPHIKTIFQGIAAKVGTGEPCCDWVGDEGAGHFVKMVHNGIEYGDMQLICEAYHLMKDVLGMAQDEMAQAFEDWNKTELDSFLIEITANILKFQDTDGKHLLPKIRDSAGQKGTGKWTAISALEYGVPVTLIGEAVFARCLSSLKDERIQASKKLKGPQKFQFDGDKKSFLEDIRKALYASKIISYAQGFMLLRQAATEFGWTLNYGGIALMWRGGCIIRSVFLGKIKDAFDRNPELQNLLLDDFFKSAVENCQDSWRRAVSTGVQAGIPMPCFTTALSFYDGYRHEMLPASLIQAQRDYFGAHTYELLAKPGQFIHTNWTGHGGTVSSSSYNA

## CN(C)c1ccc(C(=C2C=CC(=[N+](C)C)C=C2)c2ccc(N(C)C)cc2)cc1
[1]
  insulin secretion stimulation: -0.2% (inactive)
[2]
  viability decrease: 104% (active)
[3]
  tube area decrease: 108% (active)
[4]
  GLP1 secretion stimulation: -16% (inactive)
[5]
  inhibition of viability: 103% (active)
[6]
  viability decrease (inhibition): 146% (active)
[7]
  viability decrease (inhibition): 106% (active)
[8]
  inhibition: 5.37% (inactive)
[9]
  red/green cell ratio (normalised): 3.62 (active)
[9]; [16]
  normalised cell number: 0.14
[9]; [17]
  normalised cell number: 0.5
[10]
  AC50: 1480 nM (active)
[11]
  AC50: 2960 nM (active)
[12]
  AC50: 235 nM (active)
[13]
  AC50: 148 nM (active)
[14]
  AC50: 1480 nM (active)

## NCC1CCC(C(=O)O)CC1 (centres undefined)
[1]
  insulin secretion stimulation: -1.6% (inactive)
[2]
  viability decrease: -8.4% (inactive)
[3]
  tube area decrease: 25.3% (inactive)
[4]
  GLP1 secretion stimulation: 0.1% (inactive)
[5]
  inhibition of viability: -10.3% (inactive)
[6]
  viability decrease (inhibition): 2.1% (inactive)
[7]
  viability decrease (inhibition): -6% (inactive)
[8]
  inhibition: 7.43% (inactive)
[9]
  red/green cell ratio (normalised): 1.26 (inactive)
[9]; [16]
  normalised cell number: 1
[9]; [17]
  normalised cell number: 1.27
[10]
  outcome: inactive
[11]
  outcome: inactive
[12]
  outcome: inactive
[13]
  outcome: inactive

## O=C(Nc1ccc([N+](=O)[O-])cc1Cl)c1cc(Cl)ccc1O
[1]
  insulin secretion stimulation: -1.7% (inactive)
[2]
  viability decrease: 99.7% (active)
[3]
  tube area decrease: 103% (active)
[4]
  GLP1 secretion stimulation: 3.3% (inactive)
[5]
  inhibition of viability: 107% (active)
[6]
  viability decrease (inhibition): 120% (active)
[7]
  viability decrease (inhibition): 102% (active)
[8]
  inhibition: 9.61% (inactive)
[9]
  red/green cell ratio (normalised): 0.66 (inactive)
[9]; [16]
  normalised cell number: 0.36
[9]; [17]
  normalised cell number: 0.24
[10]
  AC50: 1050 nM (active)
[11]
  AC50: 935 nM (active)
[12]
  AC50: 1660 nM (active)
[13]
  AC50: 1660 nM (active)
[14]
  AC50: 1180 nM (active)

## COC(=O)Nc1nc2ccc(S(=O)c3ccccc3)cc2[nH]1 (centres undefined)
[1]
  insulin secretion stimulation: -2.4% (inactive)
[2]
  viability decrease: 93.5% (active)
[3]
  tube area decrease: 110% (active)
[4]
  GLP1 secretion stimulation: 8% (inactive)
[5]
  inhibition of viability: 92.2% (active)
[6]
  viability decrease (inhibition): 96% (active)
[7]
  viability decrease (inhibition): 88% (active)
[8]
  inhibition: 17.4% (inactive)
[9]
  red/green cell ratio (normalised): 0.97 (inactive)
[9]; [16]
  normalised cell number: 0.97
[9]; [17]
  normalised cell number: 0.95
[10]
  AC50: 18600 nM (active)

## CCOC(=O)C(C)(C)Oc1ccc(Cl)cc1
[1]
  insulin secretion stimulation: -0.8% (inactive)
[2]
  viability decrease: -28.2% (inactive)
[3]
  tube area decrease: -5.8% (inactive)
[4]
  GLP1 secretion stimulation: -1.1% (inactive)
[5]
  inhibition of viability: -9.77% (inactive)
[6]
  viability decrease (inhibition): 7.5% (inactive)
[7]
  viability decrease (inhibition): -40.7% (inactive)
[8]
  inhibition: -1.28% (inactive)
[9]
  red/green cell ratio (normalised): 0.94 (inactive)
[9]; [16]
  normalised cell number: 1.28
[9]; [17]
  normalised cell number: 1.2
[10]
  outcome: inactive
[11]
  outcome: inactive
[12]
  outcome: inactive
[14]
  outcome: inactive

## Cc1oncc1C(=O)Nc1ccc(C(F)(F)F)cc1
[1]
  insulin secretion stimulation: -1.5% (inactive)
[2]
  viability decrease: 40% (inactive)
[3]
  tube area decrease: 32% (inactive)
[4]
  GLP1 secretion stimulation: 9% (inactive)
[5]
  inhibition of viability: 38.7% (inactive)
[6]
  viability decrease (inhibition): 39.1% (inactive)
[7]
  viability decrease (inhibition): 22% (inactive)
[8]
  inhibition: -7% (inactive)
[9]
  red/green cell ratio (normalised): 0.74 (inactive)
[9]; [16]
  normalised cell number: 1.34
[9]; [17]
  normalised cell number: 0.99
[15]
  remaining activity: 91.8% (inactive)
[12]
  outcome: inactive
[14]
  outcome: inactive

## Cn1cnc2c1c(=O)[nH]c(=O)n2C
[1]
  insulin secretion stimulation: 2.3% (inactive)
[2]
  viability decrease: 5% (inactive)
[3]
  tube area decrease: 15.1% (inactive)
[4]
  GLP1 secretion stimulation: -0.4% (inactive)
[5]
  inhibition of viability: 6.3% (inactive)
[6]
  viability decrease (inhibition): -8.1% (inactive)
[7]
  viability decrease (inhibition): -19.1% (inactive)
[8]
  inhibition: -1.33% (inactive)
[9]
  red/green cell ratio (normalised): 0.94 (inactive)
[9]; [16]
  normalised cell number: 0.96
[9]; [17]
  normalised cell number: 0.9
[10]
  outcome: inactive
[11]
  AC50: 23500 nM (active)
[12]
  AC50: 23500 nM (active)
[13]
  AC50: 10500 nM (active)
[14]
  outcome: inactive

## COc1ccnc(CS(=O)c2nc3ccc(OC(F)F)cc3[nH]2)c1OC (centres undefined)
[1]
  insulin secretion stimulation: 1.2% (inactive)
[2]
  viability decrease: 20.6% (inactive)
[3]
  tube area decrease: -16.8% (inactive)
[4]
  GLP1 secretion stimulation: -0.9% (inactive)
[5]
  inhibition of viability: 5.27% (inactive)
[6]
  viability decrease (inhibition): -0.2% (inactive)
[7]
  viability decrease (inhibition): -5.4% (inactive)
[8]
  inhibition: 11.1% (inactive)
[9]
  red/green cell ratio (normalised): 1.07 (inactive)
[9]; [16]
  normalised cell number: 1.3
[9]; [17]
  normalised cell number: 1.4
[10]
  outcome: inactive
[12]
  outcome: inactive
[13]
  outcome: inactive
[14]
  outcome: inactive

## NC(=O)c1ncn([C@@H]2O[C@H](CO)[C@@H](O)[C@H]2O)n1
[1]
  insulin secretion stimulation: 0% (inactive)
[2]
  viability decrease: -32.4% (inactive)
[3]
  tube area decrease: 25.6% (inactive)
[4]
  GLP1 secretion stimulation: 0.7% (inactive)
[5]
  inhibition of viability: -15.3% (inactive)
[6]
  viability decrease (inhibition): -29.6% (inactive)
[7]
  viability decrease (inhibition): 11.6% (inactive)
[8]
  inhibition: 16.1% (inactive)
[9]
  red/green cell ratio (normalised): 0.68 (inactive)
[9]; [16]
  normalised cell number: 1.31
[9]; [17]
  normalised cell number: 0.89
[10]
  outcome: inactive
[11]
  outcome: inactive
[12]
  outcome: inactive
[14]
  outcome: inactive

## C1CCC(C(CC2CCCCN2)C2CCCCC2)CC1 (centres undefined)
[1]
  insulin secretion stimulation: 7.6% (inactive)
[2]
  viability decrease: 101% (active)
[3]
  tube area decrease: 9.8% (inactive)
[4]
  GLP1 secretion stimulation: 4.9% (inactive)
[5]
  inhibition of viability: 100% (active)
[6]
  viability decrease (inhibition): 120% (active)
[7]
  viability decrease (inhibition): 103% (active)
[8]
  inhibition: 12.3% (inactive)
[9]
  red/green cell ratio (normalised): 0.98 (inactive)
[9]; [16]
  normalised cell number: 1.13
[9]; [17]
  normalised cell number: 1.11
[10]
  AC50: 7420 nM (active)
[12]
  AC50: 9350 nM (active)
[13]
  AC50: 20900 nM (active)
[14]
  AC50: 11800 nM (active)

From PubChem BioAssay
